For 18 molecules, inhibition results are on record in ChEMBL document CHEMBL5606460, “ASAP - DENV-2 NS2B-NS3 protease fluorescence single point” (2024).

Molecules are shown by their SMILES. The campaign covered roughly 2,000 compounds. About 110 (5.5%) showed an effect of 50% or more. This is one part of a sample in which strong results are shown more often than they occur.

The target of this test is Genome polyprotein (dengue virus type 2) (UniProt P29990).
[1] abbreviates: Thailand/16681/1984, Concentration 25.0 uM, Number of replicates 1.0.

As usually defined, the inhibition is the relative decrease from the control value, in per cent. As for `Cc1cc(CO)c2cccc(NC(=O)CN3CCOCC3)c2n1`, the inhibition is 8.27% (Thailand/16681/1984, Concentration 49.95 uM, Number of replicates 2.0, Standard deviation 2.1720644748171827 %) and 15.1% (Thailand/16681/1984, Concentration 99.9 uM, Number of replicates 2.0, Standard deviation 1.8504772771832996 %).

As to `CS(=O)(=O)N1CCC(C(=O)Nc2nc3c(F)cccc3s2)CC1`, the inhibition (Thailand/16681/1984, Concentration 49.5 uM, Number of replicates 2.0, Standard deviation 0.96531236791799 %) is 0.796%; the inhibition (Thailand/16681/1984, Concentration 99.01 uM, Number of replicates 2.0, Standard deviation 0.9471689504241718 %) is 0.997%; the inhibition (Thailand/16681/1984, Concentration 198.0 uM, Number of replicates 2.0, Standard deviation 0.2746253667085591 %) was 0.83%.

For the molecule `NCc1cccc(NC(=O)[C@H]2CCN(C(=O)OCc3ccccc3)C2)c1`, the inhibition by setting is: (Thailand/16681/1984, Concentration 49.5 uM, Number of replicates 2.0, Standard deviation 1.9221944810499825 %) -1.99%; (Thailand/16681/1984, Concentration 99.01 uM, Number of replicates 2.0, Standard deviation 1.6664051520702452 %) -1.6%; (Thailand/16681/1984, Concentration 198.0 uM, Number of replicates 2.0, Standard deviation 2.955416090340052 %) -1.98%.

`O=Cc1ccc(N2CCC(C(=O)N[C@H]3CCOc4ccc(F)cc43)CC2)cc1`: under setting [1], the inhibition is 15.7%.

Regarding `COc1cc(Cc2cnn(-c3ccc(F)cc3)c2)nc(N2CCNCC2)n1`, the inhibition is, setting by setting: (Thailand/16681/1984, Concentration 49.5 uM, Number of replicates 2.0, Standard deviation 0.031215136118926425 %) 0.871%; (Thailand/16681/1984, Concentration 99.01 uM, Number of replicates 2.0, Standard deviation 1.7579341775024742 %) 1.83%; (Thailand/16681/1984, Concentration 198.0 uM, Number of replicates 2.0, Standard deviation 1.6450393762001025 %) 5.51%.

`O=C(O)c1ccn(C2CCN(Cc3c[nH]c4ccccc34)CC2)n1`: the inhibition runs as follows: (Thailand/16681/1984, Concentration 49.5 uM, Number of replicates 2.0, Standard deviation 2.1869842063089484 %) -2.55%; (Thailand/16681/1984, Concentration 99.01 uM, Number of replicates 2.0, Standard deviation 2.684345636447637 %) -2.42%; (Thailand/16681/1984, Concentration 198.0 uM, Number of replicates 2.0, Standard deviation 2.4976754742252494 %) -2.46%.

For `Cc1cnc(NC(=O)C2CCN(c3ccc(C=O)cc3)CC2)c([N+](=O)[O-])c1`, the inhibition under setting [1] was 14.4%.

For `Cc1cc(CO)c2cccc(Cc3cccc(NC(=O)Cc4c[nH]c5ccccc45)c3)c2n1`, the inhibition is, setting by setting: (Thailand/16681/1984, Concentration 49.95 uM, Number of replicates 2.0, Standard deviation 0.8412168519630298 %) -0.469%; (Thailand/16681/1984, Concentration 99.9 uM, Number of replicates 2.0, Standard deviation 1.20193607081355 %) 3.26%.

Turning to `Cc1cc(CO)c2cccc(Cc3ccccc3NC(=O)C[C@H]3CCCN3)c2n1`, the inhibition is, setting by setting: (Thailand/16681/1984, Concentration 49.95 uM, Number of replicates 2.0, Standard deviation 2.3110961437297597 %) -1.74%; (Thailand/16681/1984, Concentration 99.9 uM, Number of replicates 1.0) -1.01%.

Turning to `Cc1cnccc1NC(=O)c1cncc(S(C)(=O)=O)c1`, the inhibition (Thailand/16681/1984, Concentration 49.5 uM, Number of replicates 2.0, Standard deviation 0.09362930826064811 %) turned out to be 1.61%; the inhibition (Thailand/16681/1984, Concentration 99.01 uM, Number of replicates 2.0, Standard deviation 0.10343333957385824 %) was 2.02%; the inhibition (Thailand/16681/1984, Concentration 198.0 uM, Number of replicates 2.0, Standard deviation 0.39657621920361824 %) is 2.99%.

Turning to `COc1cc(CC(=O)NCc2cccnc2)nc(N2CCNCC2)n1`, the inhibition is, setting by setting: (Thailand/16681/1984, Concentration 49.5 uM, Number of replicates 2.0, Standard deviation 1.473545535483215 %) -5.12%; (Thailand/16681/1984, Concentration 99.01 uM, Number of replicates 2.0, Standard deviation 1.7989399422367844 %) -4.77%; (Thailand/16681/1984, Concentration 198.0 uM, Number of replicates 2.0, Standard deviation 1.3802101593440819 %) -3.61%.

On to `CNC(=O)c1cc(Cl)ccc1NS(=O)(=O)c1ccc(Oc2ccccc2Cl)cc1`, for which the inhibition runs as follows: (Thailand/16681/1984, Concentration 49.5 uM, Number of replicates 2.0, Standard deviation 2.214504665393713 %) 57.1%; (Thailand/16681/1984, Concentration 99.01 uM, Number of replicates 2.0, Standard deviation 0.44410505168195935 %) 89.7%; (Thailand/16681/1984, Concentration 198.0 uM, Number of replicates 2.0, Standard deviation 0.048202507704939286 %) 89.7%.

With `CNC(=O)c1cc(Cl)ccc1NS(=O)(=O)c1ccc(OC)cc1`, for the setting “Thailand/16681/1984, Concentration 49.5 uM, Number of replicates 2.0, Standard deviation 1.598704816821166 %”, the inhibition is -9.51%.

For the molecule `CNC(=O)c1cnncc1NS(=O)(=O)c1ccc(Oc2ccccc2Cl)cc1`, the inhibition is, setting by setting: (Thailand/16681/1984, Concentration 49.5 uM, Number of replicates 2.0, Standard deviation 2.9688082409176766 %) 2.22%; (Thailand/16681/1984, Concentration 99.01 uM, Number of replicates 2.0, Standard deviation 2.2862743420867915 %) 7.71%; (Thailand/16681/1984, Concentration 198.0 uM, Number of replicates 2.0, Standard deviation 2.701916446857586 %) 19.5%.

As to `O=C(NCc1ccccc1)c1cc(O)ccc1NS(=O)(=O)c1ccc(Oc2ccccc2Cl)cc1`, the inhibition runs as follows: (Thailand/16681/1984, Concentration 49.5 uM, Number of replicates 2.0, Standard deviation 0.5844803568567073 %) 33.5%; (Thailand/16681/1984, Concentration 99.01 uM, Number of replicates 2.0, Standard deviation 0.18145668135528656 %) 55.3%; (Thailand/16681/1984, Concentration 198.0 uM, Number of replicates 2.0, Standard deviation 0.23302823954279267 %) 60.6%.

As for `O=C(O)c1cc(Cl)ccc1NS(=O)(=O)c1ccc(Oc2ccccc2Cl)cc1`, the inhibition by setting is: (Thailand/16681/1984, Concentration 49.5 uM, Number of replicates 2.0, Standard deviation 0.09788858447746204 %) 95.7%; (Thailand/16681/1984, Concentration 99.01 uM, Number of replicates 2.0, Standard deviation 0.14802782416517393 %) 94.6%; (Thailand/16681/1984, Concentration 198.0 uM, Number of replicates 2.0, Standard deviation 0.06255266668592849 %) 91.9%.

Take `O=S(=O)(Nc1ccc(Cl)cc1)c1ccc(Oc2ccccc2Cl)cc1`: the inhibition by setting is: (Thailand/16681/1984, Concentration 49.5 uM, Number of replicates 2.0, Standard deviation 0.04775136783847868 %) 12.2%; (Thailand/16681/1984, Concentration 99.01 uM, Number of replicates 2.0, Standard deviation 0.32853232391890236 %) 22.7%; (Thailand/16681/1984, Concentration 198.0 uM, Number of replicates 2.0, Standard deviation 1.060565762839157 %) 44.5%.

As for `CNC(=O)c1cc(Cl)cc(C)c1NS(=O)(=O)c1ccc(Oc2ccccc2Cl)cc1`, the inhibition is -4.39% (Thailand/16681/1984, Concentration 49.5 uM, Number of replicates 2.0, Standard deviation 1.9936078061389018 %); -5.53% (Thailand/16681/1984, Concentration 99.01 uM, Number of replicates 2.0, Standard deviation 1.8430300976388188 %); -7.09% (Thailand/16681/1984, Concentration 198.0 uM, Number of replicates 2.0, Standard deviation 2.010624849106266 %).
